S2 tox: cell viability loss in ATXN counter-screen | S2 cells (HEK-293 line with an ATXN2-luciferase reporter) viability, CellTiter-Fluor protease fluorescence, 24 h | Potency, µM (highest dose often 56.7 µM), most hits filed as cytotoxic | actives 0.49% (n = 400,000); note: potency is the fitted concentration of half-maximal effect; nearly all actives have a fitted effect of over 40% in size
HepG2 tox: kills HepG2 cells in TGF-b inhibitor counter-screen; HepG2 CAGA-GFP viability, ATP luminescence, 18 h; Potency, µM (top dose mostly 46.1 µM), inactives show top-dose activity change, negative = cytotoxicity, usual class: cytotoxic; actives 0.76% (n = 410,000); note: potency is the fitted concentration of half-maximal effect
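CellTiter-Glo luminescence gave cytotoxicity after 18 hours at 37 degrees C. The cells were HepG2 CAGA-GFP in 1% FBS DMEM, stimulated with 500 pg/mL TGF-beta after compound addition. %Activity was normalised to no-cell wells (complete cell-killing) and DMSO (no toxicity), and curves were fitted and classified.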
D3 antag: antagonists of human D3 dopamine receptor; P35462; D3R cells, DiscoveRx beta-arrestin luminescence, antagonist mode; hits give low values; max response, negative = inhibition, %; actives 2.5% (n = 360,000); AID 652054; in the data active = max response below about -50%; inconclusive = no clear call, values can overlap the other calls; note: % is set by controls: 0 for no effect and ±100 for the full control effect
Target sequence (P35462 whole entry, looked up): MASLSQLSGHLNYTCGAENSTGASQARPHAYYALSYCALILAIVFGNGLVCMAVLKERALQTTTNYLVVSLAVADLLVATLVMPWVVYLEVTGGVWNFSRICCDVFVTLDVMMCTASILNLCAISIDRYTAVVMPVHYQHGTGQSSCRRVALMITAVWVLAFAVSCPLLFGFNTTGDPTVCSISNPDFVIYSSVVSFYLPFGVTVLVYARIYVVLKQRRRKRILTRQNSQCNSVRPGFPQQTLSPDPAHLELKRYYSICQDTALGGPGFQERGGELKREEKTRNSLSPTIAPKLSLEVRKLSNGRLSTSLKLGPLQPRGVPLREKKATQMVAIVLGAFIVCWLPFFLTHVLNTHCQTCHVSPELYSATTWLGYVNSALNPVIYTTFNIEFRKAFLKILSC
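Cells expressing the human receptor were seeded at 1500 cells/well, incubated overnight at 37 degrees C in 5% CO2, then exposed to library compounds with dopamine controls for 90 minutes at 37 degrees C before luminescent detection.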
TGFb inhibitor: TGF-b pathway inhibition. HepG2 CAGA-GFP TGF-b/SMAD3 reporter, GFP fluorescence, 18 h; TGF-beta stimulated, 500 pg/mL final. Potency, µM (highest dose often 46.1 µM), for the others: top-dose activity, negative = inhibition, most hits filed as inhibitors. actives 1.2% (n = 410,000). AID 588855; note: potency is the fitted concentration of half-maximal effect; % is set by controls: 0 for no effect and ±100 for the full control effect; nearly all actives have a fitted effect of over 65% in size
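TGF-beta reporter screen: HEPG2 CAGA-GFP, 1% FBS, 500 pg/mL TGF-beta final, 18 h; per-cell GFP summed per well; curves fitted and categorized by class.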
ATXN2 expr inh: ATXN2 expression inhibition; HEK-293 ATXN2-luciferase reporter, luminescence, 24 h; Potency, µM (doses to about 57 µM), without a hit: top-dose activity change, negative = inhibition, hits mostly inhibitors; actives 0.72% (n = 360,000); note: potency is the fitted concentration of half-maximal effect; % is set by controls: 0 for no effect and ±100 for the full control effect; nearly all actives have a fitted effect of over 55% in size
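qHTS (up to 57 uM final) was run with 24 h compound exposure of reporter cells at 37 °C. Each well was multiplexed: SteadyGlo luminescence measured ATXN2-luciferase expression after a fluorogenic Gly-Phe-AFC viability readout (25 uM final).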
DRD3 agonist: D3 dopamine receptor (human) agonism. P35462. D3R DiscoveRx beta-arrestin cells, luminescence, 90 min. max activation, %. actives 0.58% (n = 410,000). AID 652048; in the data active = max activation above about 30%; note: 0% is about no effect
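Agonist-mode cell screen: cells plated at 1500/well and incubated overnight at 37 °C, then exposed to library compounds for 90 min at 37 °C. Detection reagent was added for 30–60 min at room temperature, and luminescence was read.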
* marks the source's active call; other numbers are inactive results; i = inactive; u = inconclusive; x = not tested or not shown. Hits are enriched below; roughly 4.7% of the tested compounds scored in any of these assays. Unless noted, calls come from the whole dose curve; as a rule, active = well fitted curve in the direction sought with a large enough effect; inconclusive = small, poorly fitted or top-dose-only effect, or another doubt; inactive = no such curve, though single readings can be large; an effect the other way counts as inactive or inconclusive.

SMILES	S2 tox	HepG2 tox	D3 antag	TGFb inhibitor	ATXN2 expr inh	DRD3 agonist
O=C(OCc1cn([C@H]2CN(CC3CCCCC3)[C@@H](c3ccc(Cl)cc3)C[C@@H]2O)nn1)c1ccccc1	x	12.6µM*	-6.9	17.8µM*	u	0.7
COc1ccc(-c2cc(=O)oc3c4c(ccc23)OCN(Cc2cccc(OC)c2)C4)cc1	x	-16.4%	x	16.9%	-28.6%	-21.7
CCCCc1c(-c2ccccc2OC)ncn1CCc1cccc(OC)c1	31.6µM*	x	4.3	x	u	5.2
CCc1c(C2(O)CCCCC2)[nH]c2cc(C(F)(F)F)ccc12	31.6µM*	14.1µM*	-8.3	u	u	-24.5
Cc1cc(C)nc(SCc2nc3ncccn3c2Br)n1	i	5.3%	-52.2*	u	-0.7%	2.3
COc1ccc(C2CC(c3cccc(F)c3)=NN2c2ccc(S(N)(=O)=O)cc2)cc1 (stereo unspecified)	x	-98.2%	51.9	11.2µM*	u	10.9
CC(C)[C@H](NS(=O)(=O)c1ccccc1)C(=O)OCC(=O)NC(=O)c1cccn1C	i	-19.3%	-7.7	-6.8%	15.5%	4.9
C[C@H](c1ccc(F)cc1CCCC(=O)O)N(c1cc(F)ccc1F)S(=O)(=O)c1ccc(Cl)cc1	x	x	x	x	16.6%	x
COCCn1c(C)cc(C(=O)COC(=O)c2ccc3ncsc3c2)c1C	u	-54.7%	-55.4*	-2.8%	47.4%	6.9
CC1CC(OC(=O)c2ccccc2O)CC(C)(C)C1 (stereo unspecified)	i	x	x	x	0.2%	-11.5
S=C(NCCCc1cnc[nH]1)NCCCN(CCc1ccccc1)c1ccc(Br)cn1	x	-52.6%	x	u	x	x
O=C(NCc1nnc2n1CCN(Cc1ccccc1C(F)(F)F)CC2)c1ccncc1	i	x	x	x	x	x
CCc1c(C)nc2nncn2c1Nc1ccc(Cl)cc1	x	4.2%	x	x	x	8.7
CC1Cc2ccccc2N1CC(=O)Nc1ccc(N2CCOCC2)cc1 (stereo unspecified)	i	-10.0%	-7.4	-5.7%	-13.8%	-2.9
Nc1ccc(N2CCCCC2)c2nonc12	i	-75.9%	u	12.6µM*	x	0.6
CC(C)n1c(O)c(N=NC(=O)CNC(=O)Cc2ccc(Cl)cc2)c2ccccc21	i	-13.7%	-14.8	-17.4%	3.2%	-3.0
COc1ccccc1C(=O)NCC(=O)N=Nc1c(O)n(C(C)C)c2ccccc12	i	8.4%	-59.1*	-18.7%	x	-14.8
CN(C)CCN1CCN(C(c2cc3ccccc3o2)c2nnnn2C(C)(C)C)CC1 (stereo unspecified)	u	x	0.1	x	16.2%	-3.9
S=c1[nH]nc(-c2cccnc2)n1/N=C/c1ccco1	i	3.0%	-50.5*	6.6%	2.3%	-12.1
Cc1ccc2c(c1)CCC2=O	x	0.1%	x	3.0%	x	x
CCCCNc1cc(C)nc(NCc2ccccc2)n1	u	-94.3%	-62.6*	u	u	-10.9
N#C[C@@H]1C[C@@H]2C[C@@H]2N1C(=O)[C@@H](N)C12CC3CC(CC(O)(C3)C1)C2	x	x	x	x	x	-24.3
COc1ccc(N2C(=O)C(CC(=O)Nc3ccc(F)cc3)N(CCC3=CCCCC3)C2=O)cc1 (stereo unspecified)	i	-28.4%	x	-26.9%	-17.7%	1.7
CC(C)Cc1nc2oc3c(NCc4cccnc4)ncnc3c2c2c1CCC2	x	-7.6%	22.9	-6.1%	x	4.7
O=C(CCCN1C(=O)/C(=C/c2ccccc2Cl)SC1=S)NNC(=O)c1ccc(Cl)cc1Cl	i	-2.0%	2.1	-2.1%	2.51µM*	-3.5
SMILES	S2 tox	HepG2 tox	D3 antag	TGFb inhibitor	ATXN2 expr inh	DRD3 agonist
COc1cccc(N/C(SCc2cccc([N+](=O)[O-])c2)=C(/C#N)C(N)=O)c1	i	14.1µM*	-8.2	u	-22.8%	-15.2
Cc1csc(B(O)O)c1	x	17.2%	x	28.7%	x	x
CN1Cc2cc(C(=O)N3CCC(C4CCNCC4)CC3)ccc2N[C@@H](CC(=O)O)C1=O	i	x	x	x	0.9%	x
Cc1ccc(-n2ncc3c(N4CCN(Cc5ccccc5)CC4)ncnc32)cc1C	u	-28.4%	x	-24.6%	-9.6%	32.9*
O=C1C2CCCN2C(=O)N1CCN1CCN(CCO)CC1 (stereo unspecified)	i	-3.6%	-10.3	-0.5%	8.4%	3.3
Cc1ccc(C(=O)NC2CCN(Cc3ccccc3)CC2)cc1S(=O)(=O)N1CCOCC1	i	-31.3%	-66.9*	-9.1%	-21.8%	-34.0
CCOc1ccccc1CNC(=O)C1CCCN(c2ncnc3onc(-c4ccc(F)cc4)c23)C1 (stereo unspecified)	i	11.8%	x	15.2%	5.6%	-6.6
COc1ccc(C(CNC(=O)c2oc3ccc(C)cc3c2C)N2CCCCC2)cc1 (stereo unspecified)	i	3.8%	-104.4*	22.7%	-20.6%	-15.1
CN(c1ccccc1)c1ccc(/C=N/N2CCOCC2)cc1	i	6.9%	-51.7*	16.2%	18.1%	-0.9
Clc1cccc(-c2ccc(CNCCCN3CCOCC3)o2)c1	i	-0.2%	-80.3*	2.8%	-12.4%	-22.6
OCc1ccccc1OCCCN1CCC(Cc2ccccc2)CC1	i	-17.2%	-66.0*	14.3%	-13.9%	-25.4
CCn1cc(CN2CCC(C(=O)Nc3cccc(-c4cccc(OC)c4)c3)CC2)c(C)n1	i	-28.8%	u	-4.5%	4.9%	-32.4
O=S(=O)(NCc1nc2cccnc2n1Cc1ccccc1)c1ccc2c(c1)CCCC2	x	-40.2%	x	u	x	-18.5
C#CCOCCOCCOCCNc1nc(N2CCN(C(=O)CCCCCCCCCCNC(=O)[C@@H](CCC(=O)O)n3cc(CCCCCN)nn3)CC2)nc(N2CCN(C(=O)CCCCCCCCCCNC(=O)[C@H]([C@@H](C)CC)n3cc(CCCCCN)nn3)CC2)n1	u	-65.5%	10.4	u	-25.2%	35.3*
O=S(=O)(c1ccc(Br)cc1)N1CCN(c2nc(-c3ccccc3)nc3ccccc23)CC1	x	17.8%	x	21.9%	x	x
Cc1onc(-c2c(Cl)cccc2Cl)c1C(=O)N1CCCc2ccccc21	i	-35.3%	-16.8	u	-14.8%	21.4

High-throughput results from PubChem.
